# Measurements as given in PubChem BioAssay AID647 (Vanderbilt High Throughput Screening Facility, 2007).
# Among all 2,200 compounds or so, about 1,400 (64%) were called active.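 The calls were made as follows: active = luminescence in either replicate above plate mean of wells with a partly effective reference agonist dose plus 3 SD; inactive = the rest.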 The set was probably picked from earlier hits. Only a selection was taken, and actives are over-represented in it overall.
# Assay: isoproterenol-driven CRE-luciferase response modulation in HEK293 cells, confirmation, counter-screen for D1 allosteric modulator project, cell-based, secondary assay 2, luminescence (AID 647);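 also: isoproterenol raises cAMP through native beta-adrenoceptor Gs so signal bypasses D1; raw luminescence counts from the Envision reader with one value per duplicate well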
# Conditions: isoproterenol EC30 counter-screen, at 10 µM, hits give high values
row,SMILES,luminescence
1,CCC(=NCc1ccco1)c1c(O)n(Cc2ccccc2)c(=O)[nH]c1=O,3640 (active)
